About 970 (3.9%) of roughly 25,000 compounds were called active. Inconclusive results (about 8%) are left out. No rule for the calls is given here. The full list was thinned out, with actives kept by preference.

The results in this text go back to PubChem BioAssay AID1745853 (National Center for Advancing Translational Sciences (NCATS), 2022).

Test in all cases: Primary Screen for Target Class Profiling of Small Molecule Inhibitors of Methyltransferases
Experiment [1] concerns the target Catechol O-methyltransferase (Homo sapiens) (UniProt P21964). As to conditions: purified enzyme, MTase-Glo SAH luminescence; activity change, negative = inhibition: at 40 µM, stronger effect = lower value; outcome: 40 uM. The method, boiled down:
(§1)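 Each enzyme was assayed with SAM and its substrate. SAH formation detected by MTase-Glo luminescence; single-point 40 uM screen[…].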

In experiment [2] the target is Glycine N-methyltransferase (Homo sapiens) (UniProt Q14749). As to conditions: purified enzyme, MTase-Glo SAH luminescence; measured here: GNMT inhibition; at 40 µM; stronger effect = lower value. The method, boiled down:
as §1

The target in experiment [3] is Histamine N-methyltransferase (Homo sapiens) (UniProt P50135). Particulars: purified enzyme, MTase-Glo SAH luminescence; measured here: HNMT inhibition; at 40 µM; stronger effect = lower value. The method, boiled down:
as §1

For experiment [4], the target named is Guanidinoacetate N-methyltransferase (Homo sapiens) (UniProt Q14353). Particulars: purified enzyme, MTase-Glo SAH luminescence; measured here: GAMT inhibition; at 40 µM; stronger effect = lower value. The method, boiled down:
as §1

For experiment [5], the target named is Nicotinamide N-methyltransferase (Homo sapiens) (UniProt P40261). Particulars: purified enzyme, MTase-Glo SAH luminescence; measured here: NNMT inhibition; at 40 µM; stronger effect = lower value. The method, boiled down: as §1
Chain of Nicotinamide N-methyltransferase (Homo sapiens) (P40261 whole entry, looked up): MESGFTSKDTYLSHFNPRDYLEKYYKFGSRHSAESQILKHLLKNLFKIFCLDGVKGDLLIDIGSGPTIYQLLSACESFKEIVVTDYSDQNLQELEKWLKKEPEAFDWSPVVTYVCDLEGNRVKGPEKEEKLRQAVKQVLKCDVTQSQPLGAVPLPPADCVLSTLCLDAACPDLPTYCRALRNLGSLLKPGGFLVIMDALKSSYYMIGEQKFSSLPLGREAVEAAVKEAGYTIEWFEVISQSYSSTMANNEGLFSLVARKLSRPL
In experiment [6] the target is Phenylethanolamine N-methyltransferase (Homo sapiens) (UniProt P11086). Particulars: purified enzyme, MTase-Glo SAH luminescence; measured here: PNMT inhibition; at 40 µM; stronger effect = lower value. The procedure, abridged: as §1
Chain of Phenylethanolamine N-methyltransferase (Homo sapiens) (P11086 whole entry, looked up): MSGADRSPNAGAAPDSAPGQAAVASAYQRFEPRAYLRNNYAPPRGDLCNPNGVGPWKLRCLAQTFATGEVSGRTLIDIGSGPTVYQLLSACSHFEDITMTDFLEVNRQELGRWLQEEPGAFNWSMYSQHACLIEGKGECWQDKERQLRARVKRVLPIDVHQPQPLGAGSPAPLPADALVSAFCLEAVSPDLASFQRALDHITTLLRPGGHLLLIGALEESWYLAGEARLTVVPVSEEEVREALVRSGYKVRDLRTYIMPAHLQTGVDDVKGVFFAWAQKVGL
% is scaled to controls: 0 for no effect and ±100 for the full control effect.

Chain of Catechol O-methyltransferase (Homo sapiens) (P21964 whole entry, looked up): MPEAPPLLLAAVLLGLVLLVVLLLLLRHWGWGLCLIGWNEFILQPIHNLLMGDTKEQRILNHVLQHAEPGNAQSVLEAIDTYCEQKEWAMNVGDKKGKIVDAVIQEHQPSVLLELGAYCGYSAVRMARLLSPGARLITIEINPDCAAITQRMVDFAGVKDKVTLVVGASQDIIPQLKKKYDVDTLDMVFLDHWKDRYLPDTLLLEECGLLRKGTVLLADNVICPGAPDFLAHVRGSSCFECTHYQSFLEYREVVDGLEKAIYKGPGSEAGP
Chain of Histamine N-methyltransferase (Homo sapiens) (P50135 whole entry, looked up): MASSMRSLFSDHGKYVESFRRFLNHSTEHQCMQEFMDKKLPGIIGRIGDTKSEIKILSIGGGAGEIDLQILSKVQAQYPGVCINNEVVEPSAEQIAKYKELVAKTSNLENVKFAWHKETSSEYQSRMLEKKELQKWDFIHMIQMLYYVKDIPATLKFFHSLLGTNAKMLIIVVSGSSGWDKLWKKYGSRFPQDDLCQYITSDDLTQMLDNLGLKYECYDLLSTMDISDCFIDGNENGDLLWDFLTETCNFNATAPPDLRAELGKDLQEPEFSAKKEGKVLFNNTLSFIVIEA
Chain of Glycine N-methyltransferase (Homo sapiens) (Q14749 whole entry, looked up): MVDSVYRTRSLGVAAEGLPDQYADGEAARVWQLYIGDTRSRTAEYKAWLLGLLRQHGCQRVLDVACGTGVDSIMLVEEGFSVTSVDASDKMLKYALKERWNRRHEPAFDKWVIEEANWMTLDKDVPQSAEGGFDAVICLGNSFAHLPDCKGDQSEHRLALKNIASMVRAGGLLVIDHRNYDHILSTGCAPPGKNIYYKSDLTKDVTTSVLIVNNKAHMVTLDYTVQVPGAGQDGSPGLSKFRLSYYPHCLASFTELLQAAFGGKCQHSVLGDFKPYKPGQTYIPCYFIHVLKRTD

On to `CN1CCCC1Cc1c[nH]c2ccc(CCS(=O)(=O)c3ccccc3)cc12` (stereo not drawn), for which the molecule was called active in experiment [1]. Moreover, the activity change, negative = inhibition in experiment [2] was -2.16%; in experiment [3] it was -89.9%.

Take `CSc1cccc(CN(C)Cc2cc3n(n2)CCNC3)c1`: the activity change, negative = inhibition was -0.225% (inactive) in experiment [1]; -1.46% in experiment [2]; -2.55% in experiment [4]; -2.05% in experiment [3]; -2.62% in experiment [5]; -8.63% in experiment [6].

On to `Nc1ccc2c3c(cccc13)C(=O)NC2=O`, for which the activity change, negative = inhibition is -69.4% (active) in experiment [1]; -41.1% in experiment [2]; -13% in experiment [4]; -8.7% in experiment [3]; -18.3% in experiment [5]; -8.01% in experiment [6].

With `C[C@]12CCC[C@](C)(C(=O)O)C1[C@@H](O)[C@@H](O)C13CC(CCC12)C(CO)(O[C@@H]1O[C@H](CO)[C@@H](O)[C@H](O)[C@H]1O)C3` (stereo partly drawn), the activity change, negative = inhibition in experiment [1] was -23% (inactive); in experiment [2], 0%; in experiment [4] it was 1.76%; in experiment [3], 7.4%; in experiment [5], -7.28%; in experiment [6], 3.45%.

As for `O=c1c2ccccc2n2c(=O)n(Cc3cccc(F)c3)nc2n1CCc1ccccc1`, the activity change, negative = inhibition was -1.7% (inactive) in experiment [1]; -7.42% in experiment [2]; -7.2% in experiment [4]; 8.21% in experiment [3]; -7.17% in experiment [5]; -9.52% in experiment [6].

As to `COc1c2c(c(C)c3c1C(=O)OC3)OC1(C)CC(O)C34OC(O)(CCC3(C)C1C2)OC4(C)C` (stereo not drawn), the activity change, negative = inhibition in experiment [1] was -2.85% (inactive); in experiment [2], -1.14%; in experiment [4], -7.45%; in experiment [3], -0.188%; in experiment [5] it was -20.3%; in experiment [6] it was -0.001%.

In the case of `CC1(C=O)CC[C@]2(C(=O)O[C@@H]3O[C@H](CO)[C@@H](O)[C@H](O)[C@H]3O)CC[C@]3(C)C(=CCC4[C@@]5(C)C[C@H](O)[C@H](O[C@@H]6OC[C@@H](O)[C@H](O)[C@H]6O)[C@@](C)(CO)C5CC[C@]43C)C2C1` (stereo partly drawn), the activity change, negative = inhibition in experiment [1] is -12.2% (inactive); in experiment [2] it was -0.721%; in experiment [4] it was -3.55%; in experiment [3] it was -5.71%; in experiment [5], -15.1%; in experiment [6], 2.58%.

Consider `CCNC(=O)N1CC[C@H]2CC(=O)N(Cc3cccnc3)CC[C@H]2C1`, for which the activity change, negative = inhibition is -8.99% (inactive) in experiment [1]; -6.64% in experiment [2]; -7.68% in experiment [4]; -5.27% in experiment [3]; -14.8% in experiment [5]; -11.5% in experiment [6].

In the case of `CCOC(=O)c1cc(Nc2ccc(C(C)=O)cc2)c2cc(Cl)ccc2n1`, the activity change, negative = inhibition in experiment [1] was -3.11% (inactive); in experiment [2], -4.22%; in experiment [4], 6.82%; in experiment [3], 0.863%; in experiment [5], 6.54%; in experiment [6], -3.31%.

`O=c1c2ccccc2n2c(=O)n(Cc3ccccc3)nc2n1Cc1ccc(F)cc1`: the activity change, negative = inhibition in experiment [1] is 6.23% (inactive); in experiment [2] it was 9.17%; in experiment [4] it was 3.06%; in experiment [3], 12.4%; in experiment [5], 6.51%; in experiment [6] it was 5.22%.

As for `COc1ccc2cc3n(c2c1)CC(C)(C(=O)NC1CCCC1)N(CCc1ccc(SC)cc1)C3=O` (stereo not drawn), the activity change, negative = inhibition was -1.16% (inactive) in experiment [1]; 0.148% in experiment [2]; 0% in experiment [4]; 3.11% in experiment [3]; -0.661% in experiment [5]; -4.18% in experiment [6].

With `COCCCn1c(=O)[nH]c2cccnc21`, the activity change, negative = inhibition in experiment [1] is -9.36% (inactive); in experiment [2], -5.17%; in experiment [4], -6.2%; in experiment [3], -1.12%; in experiment [5], -14.7%; in experiment [6], 9.39%.

Regarding `O=C(CCn1ccc2cc(S(=O)(=O)N3CCCC3)ccc21)NCc1cccc(Cl)c1`, the activity change, negative = inhibition in experiment [1] was -5.13% (inactive); in experiment [2] it was -5.66%; in experiment [4] it was 0%; in experiment [3] it was -0.957%; in experiment [5] it was -15.3%; in experiment [6] it was -7.6%.

As to `NS(=O)(=O)c1ccc(F)c(C(=O)NCc2noc(-c3ccco3)n2)c1`, the activity change, negative = inhibition in experiment [1] is -11.2% (inactive); in experiment [2] it was -7.86%; in experiment [4], -7.24%; in experiment [3], -3.67%; in experiment [5] it was -12%; in experiment [6], -1.94%.

Regarding `COc1ccccc1N1CCN(S(=O)(=O)c2cc3c(cc2C)n(C)c(=O)n3C)CC1`, the activity change, negative = inhibition is 8.56% (inactive) in experiment [1]; 5.66% in experiment [2]; 0% in experiment [4]; 4.91% in experiment [3]; -2.8% in experiment [5]; 0.426% in experiment [6].

As for `COc1cc2ncnc(Nc3cccc(Cl)c3F)c2cc1OC(=O)N1CCN(C)C[C@H]1C`, the activity change, negative = inhibition in experiment [1] was -20.9% (inactive); in experiment [2] it was -14.7%; in experiment [4], 0.224%; in experiment [3], -20.1%; in experiment [5] it was -5.9%; in experiment [6], -15.1%.

For the molecule `CCC(C)N1Cc2cc(NC(=O)c3ccc([N+](=O)[O-])cc3)ccc2OCC1=O` (stereo not drawn), the activity change, negative = inhibition was -3.17% (inactive) in experiment [1]; -7.2% in experiment [2]; -10.5% in experiment [4]; -3.63% in experiment [3]; -19.6% in experiment [5]; -7.68% in experiment [6].

With `COc1ccc(C2Cn3nnc(-c4noc(C5CCC5)n4)c3CO2)cc1` (stereo not drawn), the activity change, negative = inhibition was -14.4% (inactive) in experiment [1]; -9.87% in experiment [2]; -9.12% in experiment [4]; -7.42% in experiment [3]; -17.1% in experiment [5]; -12.5% in experiment [6].

For `CN1CCCN(S(=O)(=O)c2cccs2)c2ccccc21`, the activity change, negative = inhibition in experiment [1] is -6.9% (inactive); in experiment [2], -11.1%; in experiment [4], -3.04%; in experiment [3], -16.1%; in experiment [5], -12.8%; in experiment [6] it was -18.8%.

Regarding `CCOc1ccc(NC(=O)N2Cc3c(sc4c3CCCC4)-n3cccc3C2c2ccc(C)cc2)cc1` (stereo not drawn), the activity change, negative = inhibition in experiment [1] is -4.77% (inactive); in experiment [2] it was -7.14%; in experiment [4], -5.05%; in experiment [3] it was -0.466%; in experiment [5], -12.8%; in experiment [6], -3.68%.

`CCOc1ccc(CNC(=O)c2cc3n(n2)CC(C)(C(=O)NCc2ccc(F)cc2)N(C)C3=O)cc1OC` (stereo not drawn): the activity change, negative = inhibition was 1.84% (inactive) in experiment [1]; 2.33% in experiment [2]; -5.76% in experiment [4]; -2.91% in experiment [3]; 3.94% in experiment [5]; 6.92% in experiment [6].

In the case of `Cn1ccc(Nc2cc3c(cn2)CN(CCc2ccccc2)CCN3)n1`, the activity change, negative = inhibition is -9.44% (active) in experiment [1]; -10.2% in experiment [2]; -12.2% in experiment [4]; -92.8% in experiment [3]; -17.5% in experiment [5]; -56.1% in experiment [6].

Turning to `Cc1ccc(NC(=O)Cn2nc3n(C(C)C)c(=O)c4ccc(C(=O)NC5CCCCC5)cc4n3c2=O)cc1`, the activity change, negative = inhibition in experiment [1] was 2.74% (inactive); in experiment [2], 4.18%; in experiment [4], 4.48%; in experiment [3] it was 8.87%; in experiment [5] it was 1.86%; in experiment [6], 2.8%.

`Clc1cc(NCc2ccccn2)n2nccc2n1`: the activity change, negative = inhibition in experiment [1] was -4.71% (inactive); in experiment [2], -11.1%; in experiment [4], -2.25%; in experiment [3], -0.734%; in experiment [5], -13.1%; in experiment [6], 6.59%.

`CCOC(=O)c1cc2n(n1)CC(C)(C(=O)NC1CCCC1)N(c1ccc(C)cc1)C2=O` (stereo not drawn): the activity change, negative = inhibition in experiment [1] was 2.4% (inactive); in experiment [2] it was -0.39%; in experiment [4], 4.54%; in experiment [3] it was 3.6%; in experiment [5] it was -0.074%; in experiment [6] it was 2.88%.

With `O=C(CCc1nnc2n(Cc3ccc(Cl)cc3)c(=O)c3ccccc3n12)N1CCN(Cc2ccccc2)CC1`, the activity change, negative = inhibition in experiment [1] is -0.522% (inactive); in experiment [2], -14.1%; in experiment [4], 0.869%; in experiment [3], -6.5%; in experiment [5], -18.2%; in experiment [6] it was -7.88%.
